# Several values for one entry are separate records, joined by “and”; a condition that tells them apart may be missing. Identical values can stand only once. Activity calls are given as the source filed them.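 How the source made its calls, unless noted: active means thallium flux through the channel raised or lowered by more than 3 SD from vehicle-only wells, actives on both sides; inactive means the rest.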
# Columns and labels:
# [1] = test system: Hepatitis C virus NS3 helicase; test: blockers of NS3h binding to DNA – biochemical, fluorescence polarization, NIH Clinical Collection, primary screen (AID 743270; call rule not given here); conditions: NS3 helicase binding to Cy5-dT15 DNA, stronger effect = higher value, concentration not given here
# [2] = target: Single-stranded DNA-binding protein (Escherichia coli (strain K12)) (UniProt P0AGE0); test: SSB-ssDNA binding inhibitors – biochemical, fluorescence polarization, NIH Clinical Collection, counter-screen for HCV NS3 helicase inhibitor project (AID 743271; in the data active means inhibition above about 28%); conditions: E. coli SSB-DNA binding, stronger effect = higher value, concentration not given here
# [3] = compounds distorting NS3 helicase fluorescence signal – biochemical, NIH Clinical Collection, artefact control for HCV NS3 helicase inhibitor project (AID 743272; call rule not given here;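 further: HCV NS3 helicase with a Cy5 labelled single stranded DNA probe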); conditions: fluorescence interference counterscreen, HCV NS3 helicase assay; stronger effect = lower value
# [4] = Wnt pathway potentiators raising nuclear beta-catenin – imaging, WNT3A-conditioned medium, mouse C2C12, NPC library, primary screen (AID 1117326; in the data active means nuclear beta-catenin stimulation mostly above about 4.2%, no sharp cut-off; inactive means mostly below about 10%); conditions: stronger effect = higher value
# [5] = stimulators of insulin release from INS-1E, primary screen, cell-based, 5 mM glucose, NPC library (AID 1117329;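 active means compound raises insulin release from rat beta cells at 5 mM glucose, no numeric limit stated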); conditions: rat INS-1E insulin secretion, at 10 µM, stronger effect = higher value
# [6] = growth inhibition of GSK3B-pretreated HCT116 cells – cell-based, CellTiter-Glo, 0.2 to 20 µM (AID 1117336;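 active means compounds lowering colon cancer cell viability after pretreatment blocking the GSK3B kinase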); conditions: HCT116 viability after GSK3B inhibitor, at 20 µM, stronger effect = higher value
# [7] = inhibition of endothelial tube formation, primary screen, imaging, VEGF stimulated, CD31 staining, tube area, NPC library (AID 1117340;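 active means compound that reduces growth-factor-driven endothelial tube area in a mixed cell culture, no cutoff stated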); conditions: VEGF-stimulated ADSC/ECFC co-culture, at 10 µM, stronger effect = higher value
# [8] = GLP1 release stimulators, primary, NCI-H716, NPC library (AID 1117341;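 active means compound raises GLP1 secretion from the human gut endocrine cells, with no numeric limit stated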); conditions: NCI-H716 cells, at 10 µM, stronger effect = higher value
# [9] = HCT116 colon cancer cell growth inhibition, primary screen, CellTiter-Glo luminescence, NPC library (AID 1117342;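 active means compounds that lower survival of HCT116 colon cancer cells in the luminescence readout, no numeric limit stated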); conditions: at 20 µM (top of the series)
# [10] = reduced SW480 viability measured with CellTiter-Glo, NPC library, primary (AID 1117343;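 active means compounds that lower viability of the colon cancer cells in the luminescence readout, with no numeric limit stated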); conditions: CellTiter-Glo luminescence; at 20 µM (top of the series)
# [11] = NPC library primary testing for decreased DLD-1 cell viability via CellTiter-Glo (AID 1117346;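 active means compounds that lower survival of DLD-1 colon cancer cells in the luminescence readout, no cutoff given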); conditions: DLD-1 viability, CellTiter-Glo luminescence; at 20 µM (top of the series)
# [12] = target: 6-phosphogluconate dehydrogenase, decarboxylating (Homo sapiens) (UniProt P52209); test: inhibition of human phosphogluconate dehydrogenase – biochemical, recombinant enzyme, NADPH absorbance, primary screen (AID 1159550;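 active means at least 20% inhibition of 6-phosphogluconate dehydrogenase activity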); conditions: recombinant 6PGD, NADPH absorbance 341 nm; at 10 µM; stronger effect = higher value
# [13] = EMT-state selective cytotoxicity in co-culture – imaging, PC-3E GFP, TEM4-18 mCherry, primary screen (AID 1345086;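 active means compounds killing one labelled cell type while sparing the other, by normalised counts and ratio limits, not self-fluorescent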;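 on all read-outs here: cells exposed to compound for 72 h before imaging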;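 on red/green cell ratio (normalised): normalised mesenchymal count divided by normalised epithelial count so high means epithelial killing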); conditions: PC-3E GFP / TEM4-18 mCherry co-culture, imaging cell counts, at 1 µM; for red/green cell ratio (normalised): actives lie on both sides, counts scaled to control wells, 1 = unselective
# [14] = MELAS cybrid and Rieske KO viability enhancers – cell-based, MELAS cybrids, Rieske KO mouse fibroblasts, CellTiter-Glo, primary screen (AID 1508586;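 active means mean z-score across replicates of 1.96 or higher in either the MELAS or the Rieske mutant cell line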;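 further: z relative to plate mean and SD of compound and empty wells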); conditions: low glucose
# [15] = target: NAD(+) hydrolase SARM1 (Homo sapiens) (UniProt Q6SZW1); test: blocking NAD cleavage by SARM1 SAM-TIR – cell lysate, NAD-Glo luminescence (AID 1508614;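 active means compound whose remaining NAD level is above about 45 nM, limit read from the data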); conditions: SAM-TIR HEK293T lysate NADase, at 1 µM, stronger effect = higher value
# [16] = target: Mitogen-activated protein kinase 7 (Homo sapiens) (UniProt Q13164); test: Gal4-ERK5 driven luciferase induction – cell-based, HTS, primary screen (AID 1508626;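 active means luciferase signal above three times the same-plate solvent-only control wells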;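 further: luciferase driven by Gal4-ERK5 fusion binding five Gal4 sites before minimal TATA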); conditions: HeLa Gal4-ERK5 transactivation, 18 h, at 5 µM, stronger effect = higher value
# [17] = test system: F380Y; test: BK channel mutant inhibitors and activators – cell-based, U2OS BacMam, thallium flux, beta subunits, selectivity assay, profiling panel (AID 1259406); conditions: U2OS BacMam BK variants, at 30 µM;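 further: initial slope of Thallos dye fluorescence rise after thallium is added; log ratio against the mean of 0.3% DMSO vehicle wells on the same plate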
# [18] = test system: F380Y/beta2Delta; test: as above; conditions: U2OS BacMam BK variants, at 30 µM
# [19] = target: Calcium-activated potassium channel subunit alpha-1 (Homo sapiens) + Leucine-rich repeat-containing protein 26 (Homo sapiens) (UniProt Q12791+Q2I0M4); test: as above; conditions: U2OS BacMam BK variants, F380Y/Slo1WT/gamma1, at 30 µM
# [20] = viability loss with induced miR-34 in A549 – imaging, A549 dox-inducible miR-34, nuclei and caspase counts, primary screen (AID 1347080;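 active means compounds whose cell count with miR-34 switched on is under 0.7 times the count with it off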); conditions: A549 miR-34 inducible, Hoechst nuclei count, 48 h
# [21] = measured here: epithelial PC-3E GFP cell survival
# [22] = measured here: mesenchymal TEM4-18 mCherry cell survival
# [23] = MELAS cybrid survival, CellTiter-Glo 48 h, stronger effect = higher value
# [24] = Rieske KO mouse fibroblast survival, CellTiter-Glo 72 h
# [25] = stronger effect = lower value, cell number ratio, induced over uninduced
# [26] = measured here: relative caspase fold change +Dox/-Dox
# [27] = measured here: total cells with miR-34 induction, stronger effect = lower value
# [28] = measured here: total cells without miR-34 induction
# Sequence of 6-phosphogluconate dehydrogenase, decarboxylating (Homo sapiens) (P52209 whole entry, looked up): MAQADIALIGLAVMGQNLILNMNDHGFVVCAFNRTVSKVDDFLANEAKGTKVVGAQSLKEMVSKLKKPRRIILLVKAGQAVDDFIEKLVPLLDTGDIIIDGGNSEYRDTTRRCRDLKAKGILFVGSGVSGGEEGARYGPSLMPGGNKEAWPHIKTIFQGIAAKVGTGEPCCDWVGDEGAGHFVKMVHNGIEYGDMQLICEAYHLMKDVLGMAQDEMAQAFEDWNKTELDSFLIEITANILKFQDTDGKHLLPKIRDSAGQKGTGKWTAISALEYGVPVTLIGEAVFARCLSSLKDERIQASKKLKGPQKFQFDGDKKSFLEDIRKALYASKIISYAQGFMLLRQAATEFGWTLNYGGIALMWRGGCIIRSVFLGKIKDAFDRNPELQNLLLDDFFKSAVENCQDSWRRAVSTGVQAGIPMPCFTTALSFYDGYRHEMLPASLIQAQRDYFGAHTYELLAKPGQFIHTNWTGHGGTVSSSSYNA
# Sequence of Mitogen-activated protein kinase 7 (Homo sapiens) (Q13164 whole entry, looked up, the tested form may be a part): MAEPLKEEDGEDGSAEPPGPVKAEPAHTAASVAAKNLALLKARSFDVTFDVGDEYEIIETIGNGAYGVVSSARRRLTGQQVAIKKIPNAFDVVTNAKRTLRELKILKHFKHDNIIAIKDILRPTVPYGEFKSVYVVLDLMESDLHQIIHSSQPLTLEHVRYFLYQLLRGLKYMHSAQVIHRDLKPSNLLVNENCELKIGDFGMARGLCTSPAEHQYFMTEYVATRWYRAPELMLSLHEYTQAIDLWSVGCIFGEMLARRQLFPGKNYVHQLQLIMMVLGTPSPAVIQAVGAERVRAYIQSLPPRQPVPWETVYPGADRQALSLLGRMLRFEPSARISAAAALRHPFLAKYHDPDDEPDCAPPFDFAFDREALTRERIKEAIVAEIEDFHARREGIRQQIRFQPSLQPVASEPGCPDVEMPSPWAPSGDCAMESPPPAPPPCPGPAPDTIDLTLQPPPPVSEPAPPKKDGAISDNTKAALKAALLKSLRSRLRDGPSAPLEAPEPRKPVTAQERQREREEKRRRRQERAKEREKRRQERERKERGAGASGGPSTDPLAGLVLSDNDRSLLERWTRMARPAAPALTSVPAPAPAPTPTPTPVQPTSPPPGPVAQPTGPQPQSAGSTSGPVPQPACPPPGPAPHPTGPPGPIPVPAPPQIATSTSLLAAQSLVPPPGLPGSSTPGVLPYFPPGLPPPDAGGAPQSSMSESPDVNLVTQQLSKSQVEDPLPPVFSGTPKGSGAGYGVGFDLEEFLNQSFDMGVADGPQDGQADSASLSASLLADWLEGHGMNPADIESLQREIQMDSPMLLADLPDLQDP
# Sequence of Calcium-activated potassium channel subunit alpha-1 (Homo sapiens) + Leucine-rich repeat-containing protein 26 (Homo sapiens) (Q2I0M4 whole entry, looked up, one chain of several): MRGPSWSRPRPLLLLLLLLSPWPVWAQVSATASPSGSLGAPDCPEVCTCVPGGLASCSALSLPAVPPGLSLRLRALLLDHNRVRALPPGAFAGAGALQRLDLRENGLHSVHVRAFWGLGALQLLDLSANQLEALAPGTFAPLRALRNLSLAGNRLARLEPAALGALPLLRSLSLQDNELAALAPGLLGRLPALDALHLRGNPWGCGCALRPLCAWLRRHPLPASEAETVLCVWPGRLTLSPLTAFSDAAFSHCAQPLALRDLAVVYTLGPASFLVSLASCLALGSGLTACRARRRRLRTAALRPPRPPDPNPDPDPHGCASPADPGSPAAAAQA
# Sequence of NAD(+) hydrolase SARM1 (Homo sapiens) (Q6SZW1 whole entry, looked up, the tested form may be a part): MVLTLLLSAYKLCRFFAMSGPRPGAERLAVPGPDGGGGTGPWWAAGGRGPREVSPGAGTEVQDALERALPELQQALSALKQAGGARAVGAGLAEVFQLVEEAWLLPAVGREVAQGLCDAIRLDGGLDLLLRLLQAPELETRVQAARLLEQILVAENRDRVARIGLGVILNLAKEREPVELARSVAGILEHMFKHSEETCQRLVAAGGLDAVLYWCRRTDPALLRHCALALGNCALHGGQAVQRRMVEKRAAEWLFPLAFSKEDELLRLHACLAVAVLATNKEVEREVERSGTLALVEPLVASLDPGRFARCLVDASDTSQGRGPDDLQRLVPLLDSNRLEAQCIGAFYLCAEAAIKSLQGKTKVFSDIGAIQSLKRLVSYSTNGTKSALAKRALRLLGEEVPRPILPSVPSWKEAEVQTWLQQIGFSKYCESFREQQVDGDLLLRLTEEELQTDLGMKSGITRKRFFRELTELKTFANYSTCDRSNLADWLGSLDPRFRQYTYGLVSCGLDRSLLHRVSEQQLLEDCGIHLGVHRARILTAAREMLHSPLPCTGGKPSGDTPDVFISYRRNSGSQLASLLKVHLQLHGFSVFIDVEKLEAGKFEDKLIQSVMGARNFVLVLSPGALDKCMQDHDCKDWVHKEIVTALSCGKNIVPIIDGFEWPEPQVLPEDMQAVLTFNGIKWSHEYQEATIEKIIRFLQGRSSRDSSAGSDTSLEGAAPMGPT
structure (smiles),measurement,setting,value
NC(N)=NC(=O)c1nc(Cl)c(N)nc1N,inhibition,[1],6.73% (inactive)
same,inhibition,[2],13.8% (inactive)
same,fluorescence ratio,[3],0.9 (inactive)
same,nuclear beta-catenin stimulation,[4]; at 10 µM,0.7% (inactive)
same,nuclear beta-catenin stimulation,"[4]; stimulation, at 2 µM",-2%
same,insulin secretion stimulation,[5],4.35% (inactive)
same,viability decrease,[6],3.2% (inactive)
same,tube area decrease,[7],1.1% (inactive)
same,GLP1 secretion stimulation,[8],2% (inactive)
same,inhibition of viability,[9],3% (inactive)
same,viability decrease (inhibition),[10],1.8% (inactive)
same,viability decrease (inhibition),[11],-11.5% (inactive)
same,inhibition,[12],7.13% (inactive)
same,red/green cell ratio (normalised),[13],0.85 (inactive)
same,normalised cell number,[13]; [21],1.29
same,normalised cell number,[13]; [22],1.1
same,z-score,[14]; [23],-0.14 (inactive) and -0.352 (inactive) and 0.738 (inactive)
same,z-score,[14]; [24],0.245 and 0.664 and 0.681
same,remaining NAD,[15],10 nM (inactive)
same,luciferase signal,[16],44 AU (inactive)
same,log fold change Tl+ flux,[17],-0.00821 (inactive)
same,log fold change Tl+ flux,[18],-0.0347 (inactive)
same,log fold change Tl+ flux,[19],0.0238 (inactive)
C[C@]12C=CC(=O)C=C1CC[C@@H]1[C@@H]2[C@@H](O)C[C@@]2(C)[C@H]1CC[C@]2(O)C(=O)CO,inhibition,[1],-1.36% (inactive)
same,inhibition,[2],0.29% (inactive)
same,fluorescence ratio,[3],0.96 (inactive)
same,nuclear beta-catenin stimulation,[4]; at 10 µM,-2.6% (inactive)
same,nuclear beta-catenin stimulation,"[4]; stimulation, at 2 µM",-0.7%
same,insulin secretion stimulation,[5],1.6% (inactive)
same,viability decrease,[6],-2.7% (inactive)
same,tube area decrease,[7],11.2% (inactive)
same,GLP1 secretion stimulation,[8],-0.5% (inactive)
same,inhibition of viability,[9],-3.5% (inactive)
same,viability decrease (inhibition),[10],-1.5% (inactive)
same,viability decrease (inhibition),[11],-18.8% (inactive)
same,inhibition,[12],-5.44% (inactive)
same,fold change,[20]; [25],0.93 (inactive) and 0.783 (inactive) and 0.847 (inactive)
same,fold change,[20]; [26],1.73 and 1.43 and 1.29
same,cell count,[20]; [27],7530 and 6090 and 6580
same,cell count,[20]; [28],8090 and 7780 and 7760
same,z-score,[14]; [23],0.367 (inactive) and 0.381 (inactive)
same,z-score,[14]; [24],-0.0179 and 1.19
same,remaining NAD,[15],10 nM (inactive)
same,luciferase signal,[16],84 AU (inactive)
same,log fold change Tl+ flux,[17],0.0238 (inactive)
same,log fold change Tl+ flux,[18],0.0411 (inactive)
same,log fold change Tl+ flux,[19],-0.0308 (inactive)
CN(C)CCN(Cc1ccccc1)c1ccccn1,inhibition,[1],0.4% (inactive)
same,inhibition,[2],-0.87% (inactive)
same,fluorescence ratio,[3],0.93 (inactive)
same,nuclear beta-catenin stimulation,[4]; at 10 µM,1.1% (inactive)
same,nuclear beta-catenin stimulation,"[4]; stimulation, at 2 µM",0.8%
same,insulin secretion stimulation,[5],13% (inactive)
same,viability decrease,[6],-23.2% (inactive)
same,tube area decrease,[7],5.3% (inactive)
same,GLP1 secretion stimulation,[8],4.8% (inactive)
same,inhibition of viability,[9],13.3% (inactive)
same,viability decrease (inhibition),[10],-2.1% (inactive)
same,viability decrease (inhibition),[11],-41.1% (inactive)
same,inhibition,[12],4.76% (inactive)
same,red/green cell ratio (normalised),[13],0.96 (inactive)
same,normalised cell number,[13]; [21],1.02
same,normalised cell number,[13]; [22],0.99
same,fold change,[20]; [25],1.02 (inactive) and 1.23 (inactive) and 0.865 (inactive)
same,fold change,[20]; [26],1.94 and 0.367 and 2.89
same,cell count,[20]; [27],10300 and 8350 and 10800
same,cell count,[20]; [28],10100 and 6800 and 12500
same,z-score,[14]; [23],-0.152 (inactive) and -0.218 (inactive)
same,z-score,[14]; [24],-0.132 and 0.37
same,remaining NAD,[15],10 nM (inactive)
same,luciferase signal,[16],32 AU (inactive)
same,log fold change Tl+ flux,[17],-0.114 (active)
same,log fold change Tl+ flux,[18],-0.027 (inactive)
same,log fold change Tl+ flux,[19],0.0226 (inactive)
